We go through 40 compounds from PubChem BioAssay (NCI).

The panel holds about 83,000 compounds, 20% with a hit somewhere; the sample as a whole holds those more often.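 Single-concentration screen, 48 h exposure, 96-well plates. Endpoint: percent growth. Below 10 = active.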 A number with no mark means an inactive call. Calls of active or inactive are those of the source.

This assay has as its system MOLT-4 leukemia. Put plainly: NCI-60 one-dose screen, 48 h (100 = growth as untreated, 0 = no growth, -100 = all killed). The conditions noted are these: 10 µM unless noted. Here is the method:
Growth inhibition of the MOLT-4 human tumor cell line is measured as a screen for anti-cancer activity. Cells are grown in 96 well plates and exposed to the test compound for 48 hours. Compounds are tested at a single concentration, which is 10^-5 M for most compounds. The reported endpoint is percent growth (GI% or GIPRCNT), where numbers from 0 - 100% represent growth inhibition, and numbers from -100% - 0 represent cell death. For example, a value of 40 represents 60% growth inhibition. A value of 0 means no net growth occurred over the course of the experiment. A value of -40 indicates 40% of cells at the beginning of the experiment died by the end of the experiment. A value of -100 means all cells are dead at the end of the experiment.
NCI-60 Human Tumor Cell Lines Screen was performed using the standard one-dose NCI protocol, which is described in more detail at https://dtp.cancer.gov/discovery_development/nci-60/default.htm.
Compounds with GIPRCNT values below 10 were considered active. Activity score was based on GIPRCNT using the following formula: […]
Score is 0 for GIPRCNT values of 100 or above, 50 for GIPRCNT values of 0, and 100 for GIPRCNT values of -100.
In the case of `CC(=O)Nc1ccc(C(=O)c2ccc(S(=O)(=O)Nc3ccccc3)cc2)cc1`, the growth is 102%. Regarding `O=C(NC1CCCCC1)c1ccc(Cl)cc1`, the growth was 95.2%. Turning to `Clc1ncnc2nc[nH]c12`, the growth is 100%. As to `Nc1c(O)c(S(=O)(=O)O)c(O)c2c1C(=O)c1ccccc1C2=O`, the growth is 5.87% (active).

In the case of `Nc1nnc2cc(F)ccc2n1`, the growth was 102%. As for `C/C(O)=C(/C=N/C(=S)Nc1ccccc1)C(=O)Nc1ccccc1C`, the growth was 96.9%. As for `OCC(O)COc1ccc(Cl)cc1Cl` (stereo not given), the growth is 99.2%. Turning to `Cc1ccc([N+](=O)[O-])c(C)n1`, the growth was 115%. Then `O=C(Nc1ccccc1)c1ccco1`, with 93.5%; and `OC(CBr)CCBr` (stereo not given), with 104%. For the compound `NC(CCl)=NCC12CC3CC(CC(C3)C1)C2`, the growth is 27.4%. On to `Cc1ccnc(Nc2nc3ccccc3[nH]2)n1`, for which the growth was 92.4%.

As for `CCN(Cc1ccc(Cl)c(Cl)c1)c1ccc2nc(N)nc(N)c2c1C`, the growth was -59.5% (active). Take `C#CCSc1nnnn1-c1ccccc1`: the growth was 87.9%. Then `COc1nc2ccccc2s1`, with 103%; and `COc1cc(N)c2ncccc2c1Cl`, with 93.3%. Then `CN1C(=O)NC(c2ccc(Cl)cc2)(c2ccc(Cl)cc2)C1=O`, with 89.1%. On to `C=COC(=O)CCOCC(CC)CCCC` (stereo not given), for which the growth was 93.9%. `CCCCCC#CC(=O)O`: the growth is 101%. In the case of `CCCCN(C=S)CCCC`, the growth was 91.4%. The figure for `O=C(O)CSCC(=O)Nc1cc(C(F)(F)F)ccc1Cl` is 109%; for `N#C/C(=C\NC(=S)N=Nc1c(O)[nH]c2ccccc12)c1nc2ccccc2s1` it is 99.4%; for `CC(=O)NCNC(C)=O` it is 87.9%. In the case of `O=C(NCc1ccco1)Nc1cccc2c(NC(=O)NCc3ccco3)cccc12`, the growth was 59.1% [100 µM]. As to `Cc1nc(O)cc(=O)[nH]1`, the growth is 103%. On to `CC(=O)Nc1ncc(S(=O)(=O)c2ccc([N+](=O)[O-])cc2)s1`, for which the growth is 102%. In the case of `CCOC(=O)CNC`, the growth is 103%.

As for `O=C(CC(CC(=O)c1ccccc1)c1ccccn1)c1ccccc1`, the growth is 102%. Take `CCCNS(=O)(=O)c1ccc(Cl)cc1`: the growth is 113%. Then `O=C(O)CCCCCNC(=O)OCc1ccccc1`, with 110%; and `O=C(O)Cc1ccccn1`, with 89.3%. With `CN(C)Cc1ccccn1`, the growth is 107%. Then `CN(C)c1ccc2c(N(C)C)cc(N(C)C)nc2c1`, with 80.3%. For the compound `O=C(c1ccc(Cl)cc1)N1CCCCC1`, the growth is 98.9%.

With `CC(=O)[C@@]1(O)CC[C@H]2[C@@H]3CC[C@@H]4CC(=O)CC[C@]4(C)[C@H]3[C@@H](O)C[C@@]21C`, the growth is 94.5%. As to `CC12CCC3c4ccc(O)cc4CCC3C1CCC2=O` (stereo not given), the growth was 81.1%. As to `C=CC(C)C(C)(C)O` (stereo not given), the growth was 95.2%. Regarding `Cc1ccccc1CC(N)C(=O)O` (stereo not given), the growth was 109%. In the case of `CS(=O)CC(=N\O)/C(CS(C)=O)=N\O` (stereo not given), the growth is 105%. Regarding `O=C(O)C1CCCN1C(=O)OCc1ccccc1` (stereo not given), the growth was 96.2%.
